The values that follow come from PMC4336329 (PLoS ONE, 2015).

The campaign covered roughly 310,000 compounds. About 2,200 (0.71%) showed an effect of 50% or more. The effect is printed as a negative number. The sample as a whole holds a higher share of strong results than the screen did.

The target of the experiment is human ether-à-go-go-related gene (hERG) potassium channel (human, UniProt Q12809). The experiment is described as follows: primary screen, population patch clamp on CHO cells stably expressing hERG; higher = less effect of the substance.
Chain of human ether-à-go-go-related gene (hERG) potassium channel (Q12809 whole entry, looked up): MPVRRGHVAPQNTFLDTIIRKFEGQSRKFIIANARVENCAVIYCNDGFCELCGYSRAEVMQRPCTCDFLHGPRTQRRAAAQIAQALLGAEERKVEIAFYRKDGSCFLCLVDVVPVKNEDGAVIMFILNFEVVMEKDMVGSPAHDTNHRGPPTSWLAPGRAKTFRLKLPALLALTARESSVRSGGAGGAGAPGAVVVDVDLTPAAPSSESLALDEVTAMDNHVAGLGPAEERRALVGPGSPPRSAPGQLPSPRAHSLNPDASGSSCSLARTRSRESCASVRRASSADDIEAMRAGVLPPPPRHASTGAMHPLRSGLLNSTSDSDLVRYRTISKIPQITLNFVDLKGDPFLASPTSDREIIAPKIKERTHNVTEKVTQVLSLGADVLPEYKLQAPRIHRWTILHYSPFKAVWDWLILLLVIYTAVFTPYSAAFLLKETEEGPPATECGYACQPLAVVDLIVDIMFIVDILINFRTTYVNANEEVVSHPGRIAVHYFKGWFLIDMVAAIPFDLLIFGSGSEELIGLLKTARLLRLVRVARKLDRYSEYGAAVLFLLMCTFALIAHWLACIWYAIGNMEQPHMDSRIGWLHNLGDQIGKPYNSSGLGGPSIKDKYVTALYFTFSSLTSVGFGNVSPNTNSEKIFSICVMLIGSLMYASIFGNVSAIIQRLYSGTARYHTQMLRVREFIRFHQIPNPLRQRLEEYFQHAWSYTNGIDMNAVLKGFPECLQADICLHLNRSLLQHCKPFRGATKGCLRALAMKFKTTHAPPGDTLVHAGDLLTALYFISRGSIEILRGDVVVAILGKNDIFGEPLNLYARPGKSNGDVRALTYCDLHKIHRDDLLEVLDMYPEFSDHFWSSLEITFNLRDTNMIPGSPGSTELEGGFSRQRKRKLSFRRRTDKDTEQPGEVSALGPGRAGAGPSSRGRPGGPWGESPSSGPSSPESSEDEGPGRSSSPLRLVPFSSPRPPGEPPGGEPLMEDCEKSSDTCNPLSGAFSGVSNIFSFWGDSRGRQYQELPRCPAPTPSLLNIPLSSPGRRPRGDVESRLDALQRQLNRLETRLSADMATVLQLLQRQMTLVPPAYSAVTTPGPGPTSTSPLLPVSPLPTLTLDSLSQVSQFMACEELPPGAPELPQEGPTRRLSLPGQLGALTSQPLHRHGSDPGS
`Nc1ccccc1SCC1CSc2nc3ccccc3c(=O)n21` (centres unmarked): the “hERG current change (%, negative = inhibition) at 1uM” value was -7.26%.
As to `OCC1(CCc2ccccc2)CCN(Cc2cc(Cl)ccc2O)CC1`, the “hERG current change (%, negative = inhibition) at 1uM” value was -5.01%.
For `CCN1/C(=C\C=C\C2=[N+](CC)c3ccccc3C2(C)C)C(C)(C)c2ccccc21.[O-][Cl+3]([O-])([O-])[O-]` the value was -86.1%; for `COc1ccc(NC(=O)NCCN2CCN(c3cc(OC)ccc3OC)CC2)cc1`, 13.5%.
For `O=C(CN1CCC(C(=O)c2ccc(F)cc2)CC1)Nc1ccccc1` the value was -10.5%.
`CC1CCC(C(C)C)C(OC(=O)C[n+]2cc(-c3ccc(Cl)cc3)n3c2CCCCC3)C1.[Cl-]` (centres unmarked): the “hERG current change (%, negative = inhibition) at 1uM” value was determined as -19.9%.
For `CCOC(=O)C(CC)Sc1nc2c(c(=O)[nH]c(=O)n2C)n1CCc1ccccc1` (centres unmarked) the value was -30.9%; for `Cc1csc(NC(=O)CSc2nnc(C)n2Cc2ccco2)n1`, 7.95%; for `O=C(CN1CCN(S(=O)(=O)c2ccc(F)c(F)c2)CC1)Nc1ccccc1C(=O)NC1CC1`, -23.7%.
For `Cc1ccc(S(=O)(=O)N2CCN(C(=O)CN3CCCSc4ccccc43)CC2)cc1` the value was 3.85%; for `C/C=C(\C)C(=O)NCCN1C2=NC[C@H](Cc3ccc(O)cc3)N2C[C@@H]1Cc1ccc(OC)cc1`, 10.6%; for `Nc1nc(/C=C/c2cccnc2)nc(-c2ccccc2O)n1`, 10.4%.
For `Cc1cccc(C(=O)NCCC(=O)NCc2ccccc2F)c1` the value was 5.88%.
As to `COc1ccc(Cn2c(=N)c(C(=O)NCC3CCCO3)cc3c(=O)n4ccccc4nc32)cc1` (centres unmarked), the “hERG current change (%, negative = inhibition) at 1uM” value was -85%.
For `Cc1ccc(SCc2nc3ccccc3n2CC(=O)Nc2c(C)cccc2C)cc1` the value was 6.88%.
For `CCOC(=O)C(CC)Sc1ccc2nnc(CCNS(=O)(=O)c3ccccc3)n2n1` (centres unmarked), the “hERG current change (%, negative = inhibition) at 1uM” value was 3.33%.
For `Cc1cc2c(cc(C(=O)OCC(=O)NCc3ccco3)n2C)s1` the value was 6.5%; for `O=C(CN(C(=O)c1csnn1)c1ccc(F)cc1)NCc1ccc(F)cc1`, 3.44%.
Turning to `COc1ccc(-c2nnn(Cc3nc(N)nc(N4CCOCC4)n3)n2)cc1OC`, the “hERG current change (%, negative = inhibition) at 1uM” value was 3.65%.
For `COc1ccccc1C(=O)Nc1ccnn1C1CCN(CCCC2CCCC2)CC1` the value was -93.2%; for `Cc1c(Cl)cccc1-c1ccc(C(=O)N2CCN(c3ccc([N+](=O)[O-])cc3)CC2)o1`, -1.98%; for `COc1ccccc1N1CCN(CC(O)COCc2cccs2)CC1.Cl` (centres unmarked), 0.795%.
In the case of `O=C(CN1CCN(C(=O)c2ccccc2)CC1)Nc1ccc(Cl)cc1F`, the “hERG current change (%, negative = inhibition) at 1uM” value is on record as -54.8%.
For `Fc1ccccc1NC(=S)N1CCOCC1` the value was 12.2%; for `CCOC(=O)c1ccccc1NC(=O)[C@@H]1CCCN1C(=O)OC(C)(C)C`, 3.14%; for `CC(=O)c1cccc(Nc2cc(C)nc3c(C)cccc23)c1.Cl`, -16.9%.
For `CCCCN(C)C1=Nc2cccc3cccc1c23` the value was -54.9%.
For `CCC(=O)Nc1ccc(C(=O)n2nc(C)cc2C)cc1` the value was 1.88%.
Regarding `CCCOC(=O)CCCN1C(=O)/C(=C2\SC(=S)N(CCCC(=O)OCCC)C2=O)SC1=S`, the “hERG current change (%, negative = inhibition) at 1uM” value is reported as 16%.
For `Cc1ccc2c(c1)c(C)c(C)n2CC(O)Cn1nnc2ccccc21` (centres unmarked) the value was 12.4%.
For `C/C(Cn1nc([N+](=O)[O-])cc1C)=N\NC(=O)COc1c(Cl)cc(Cl)cc1Cl` the value was -23.8%; for `CCOC(=O)c1cnc2c(C)cccc2c1NCCc1ccc(OC)c(OC)c1`, -4.73%; for `O=C(CCCOc1ccc(Cl)cc1)NC1CCCCC1`, 12.5%.
For `CCOC(=O)c1nc(Nc2ccc(C(=O)O)cc2)c2ccccc2n1.Cl` the value was 11.2%; for `COc1ccc(C(=O)C2CN(C)CC2c2ccc(Cl)cc2)cc1` (centres unmarked), -18.3%; for `CCOC(=O)c1cc2[nH]c3ccccc3c2[n+](-c2ccc([N+](=O)[O-])cc2)c1C.[Cl-]`, -70.6%.
As for `O=C(CN1CCCC1)NN=C(c1ccccc1)c1ccccc1`, the “hERG current change (%, negative = inhibition) at 1uM” value stood at -49%.
For `COc1cccc(-c2nn(-c3ccc(C)cc3)cc2C(=O)NCC2CCCO2)c1` (centres unmarked) the value was -0.814%; for `CCOC(=O)CN(C(=O)c1snc(C(N)=O)c1N)C(C(=O)NCCC(C)C)c1ccc(F)cc1` (centres unmarked), 7.34%; for `CCCn1c(=N)n(CC(O)COc2ccc(C)cc2)c2ccccc21.Cl` (centres unmarked), -68%.
For `CN(C(=O)c1ccc(Cl)cc1)C1=CCCCC1CCC#N` (centres unmarked) the value was 0.644%; for `O=C(Nc1ccc(Cl)cc1)c1cc(S(=O)(=O)N2CCOCC2)cs1`, -7.43%; for `CCN(CC)c1ccc(NC(=O)CN2CCN(CC(=O)Nc3ccc(OC)cc3)CC2)cc1`, -59.5%.
For `Cc1nc2sccn2c(=O)c1S(=O)(=O)N1CCN(c2ccc(F)cc2)CC1` the value was -23%.
`CCOC(=O)C1(CCCc2ccccc2)CCN(C2CCCC2)CC1`: the “hERG current change (%, negative = inhibition) at 1uM” value is -66.1%.
For `Cc1ccc(-n2ncc3c2CC(C)(C)CC3NC(=O)c2ccc[n+]([O-])c2)cc1` (centres unmarked) the value was 7.22%.
For `OCC1(Cc2ccccc2)CCCN(Cc2cnn(-c3ccccc3)c2)C1` (centres unmarked) the value was -27.4%; for `COc1ccc(CCNC(=O)Cn2c(=O)n(CC3CCCO3)c(=O)c3ccccc32)cc1OC` (centres unmarked), 3.58%.
For `CCn1cc(CNC(=O)c2ccc3nc(Cc4ccccc4F)oc3c2)cn1` the value was 11.3%; for `Cc1ccccc1C(=O)Nc1c(C(=O)N(CCN(C)C)Cc2ccco2)oc2ccccc12`, -81.1%.
For the compound `Cc1cccc(OCC(O)CN2CCc3ccccc3C2)c1.Cl` (centres unmarked), the “hERG current change (%, negative = inhibition) at 1uM” value is -0.945%.
For `COc1ccc(CCNC(=O)c2ccc3c(c2)OCO3)cc1` the value was 11.4%.
For `O=C(Nc1cc(SCC(O)CO)cc([N+](=O)[O-])c1)c1ccc(-n2cnnn2)cc1` (centres unmarked) the value was 17.4%; for `C=C1CC2C3CC[C@@]4(OCOC45COCO5)[C@@]3(C)C(O)CC2[C@@]2(C)CCC(=O)C=C12` (some centres unmarked), 13.6%; for `COCCCNC(=O)CCc1nc2cccnc2n1Cc1ccccc1`, -11.9%.
As for `COc1ccc(C(CNC(=O)COc2ccc([N+](=O)[O-])cc2)N2CCCCC2)cc1` (centres unmarked), the “hERG current change (%, negative = inhibition) at 1uM” value was -52.1%.
For `Cc1ccc(-c2cc(C(=O)N3CCN(C(=O)c4ccco4)CC3)[nH]n2)cc1C` the value was 14.4%.
For `Cc1ccc(CN2C3=NCCCN3c3ccccc32)cc1.Cl` the value was -29.6%; for `O=C(Cc1ccc([N+](=O)[O-])cc1)Nc1ccc2c(c1)CCC2`, 10.4%.
